From PubChem BioAssay
Values joined by “and” are separate entries in the source; they are usually repeats but may differ in a detail not shown here. Identical values can stand only once. Some compounds were tested as several samples or in several runs, with calls that do not always agree. Active and inactive are the calls of the source. Unless noted, no rule for the calls is given here.

Key:
[1] = tested on: Wnt5a (protein binding on small-molecule microarray); experiment: Wnt5a binders on small-molecule microarray, primary screen, biophysical, 635/667 nm fluorescence (AID 1142); settings: 635 nm fluorescence, higher = more signal;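 also: fluorescence read at 667 nm with signal to noise per printed feature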
[2] = cell viability in Huh7 cells, primary screen, cytotoxicity control for HCV replication inhibitor project, CellTiter-Glo luminescence, basal, 48 h (AID 1143); settings: Huh7 HCV replicon, higher = more signal, called active from +8 up or from −8 down;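 also: Huh7 hepatoma cells carrying a hepatitis C replication reporter with no stimulus; test concentration not given here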
[3] = P. aeruginosa biofilm formation inhibitors, primary screen, PAO1 strain, BacTiter-Glo luminescence, LB-PBS (AID 1144); settings: 12 h, higher = more signal
[4] = CREB reporter modulators without forskolin, primary screen, cell-based, PC12, CRE-LacZ reporter, unstimulated (AID 1145); settings: no forskolin, luminescence, 4.5 h, higher = more signal, called active from +8 up or from −8 down
[5] = CREB reporter modulators under forskolin, primary screen, cell-based, PC12, CRE-LacZ reporter, forskolin-stimulated (AID 1146); settings: luminescence, 4.5 h, higher = more signal, called active from +8 up or from −8 down;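 also: PC12 cells with 6xCRE LacZ reporter stimulated by forskolin 10 µM; beta-galactosidase reporter signal reflecting CREB driven transcription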
[6] = molecular target: Streptavidin (Streptomyces avidinii) (UniProt P22629); experiment: streptavidin binders on small-molecule microarray, primary screen, artefact control for SMM compound annotation, biophysical, 635/667 nm fluorescence (AID 1147); settings: streptavidin binding, higher = more signal;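 also: signal reflects streptavidin binding to arrayed compounds as a control protein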
Streptavidin (Streptomyces avidinii), sequence (P22629 whole entry, looked up): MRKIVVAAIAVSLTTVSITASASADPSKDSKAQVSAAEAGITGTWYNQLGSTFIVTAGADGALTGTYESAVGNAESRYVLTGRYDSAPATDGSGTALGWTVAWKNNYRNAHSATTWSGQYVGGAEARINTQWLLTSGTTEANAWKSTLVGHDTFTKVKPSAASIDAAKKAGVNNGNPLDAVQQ

[7] = small-molecule binders of probe aInhba, primary screen, biochemical, small-molecule microarray, 635/667 nm fluorescence (AID 1148); settings: higher = more signal;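 also: score merges 667nm spot fluorescence with signal-to-noise for antibody binding to printed compounds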
[8] = molecular target: Torsin-1A (Homo sapiens) (UniProt O14656); experiment: torsin A binders from cell lysate, primary screen, small-molecule microarray, wild-type, 635/667 nm (AID 1149); settings: COS7 hTOR1A-WT lysate, 635 nm fluorescence, higher = more signal
Torsin-1A (Homo sapiens), sequence (O14656 whole entry, looked up): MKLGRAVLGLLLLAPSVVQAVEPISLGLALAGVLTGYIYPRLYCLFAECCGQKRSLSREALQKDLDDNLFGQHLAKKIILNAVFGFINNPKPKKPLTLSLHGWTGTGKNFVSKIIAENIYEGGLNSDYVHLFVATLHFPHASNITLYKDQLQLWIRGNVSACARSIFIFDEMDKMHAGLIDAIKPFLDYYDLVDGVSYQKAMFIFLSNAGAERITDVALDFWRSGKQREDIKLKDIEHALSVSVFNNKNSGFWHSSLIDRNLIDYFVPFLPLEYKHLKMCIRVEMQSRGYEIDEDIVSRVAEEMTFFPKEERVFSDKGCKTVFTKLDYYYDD

[9] = molecular target: Torsin-1A (Homo sapiens) (UniProt O14656); experiment: small-molecule binders of mutant TOR1A in lysate, primary screen, cell lysate, small-molecule microarray, COS7 lysate, 635/667 nm fluorescence (AID 1150); settings: COS7 hTOR1A mutant lysate, 635 nm fluorescence, higher = more signal;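 also: score pools 667 nm emission and signal to noise measuring lysate protein binding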
[10] = tested on: Sonic hedgehog protein (Shh); experiment: small-molecule binders of Shh protein, primary screen, biochemical, small-molecule microarray, 635/667 nm fluorescence (AID 1151); settings: small-molecule microarray binding, 635 nm fluorescence; higher = more signal;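 also: Shh protein binding to compounds spotted on small-molecule microarray slides; score combines spot fluorescence intensity with signal-to-noise across triplicate slides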
[11] = E. coli DRC41 culture turbidity changes, primary screen, E. coli filamentation inducer project, strain DRC41, OD650, 48 h (AID 1152);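 also: E. coli MC1000 strain DRC41 lacking acrAB efflux pump and sulA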; settings: E. coli DRC41 (acrAB sulA), higher = more signal, called active from +8 up or from −8 down
[12] = small-molecule binders of probe aLefty1, primary screen, biochemical, small-molecule microarray, 635/667 nm fluorescence (AID 1153); settings: higher = more signal;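 also: score merges spot fluorescence with signal-to-noise ratio from the scanned slide images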
[13] = PSAC antagonists in infected red cells, primary screen, cell-based, P. falciparum Indochina, OD700, 1 h (AID 1154); settings: P. falciparum Indochina infected RBC osmotic lysis, higher = more signal, called active from +8 up or from −8 down
[14] = PSAC antagonists in infected red cells, primary screen, cell-based, P. falciparum Indochina, OD700, 2 h (AID 1155);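 also: lysis reports solute entry through the parasite surface anion channel PSAC; channel blockers reduce lysis of infected cells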; settings: P. falciparum Indochina infected erythrocytes, osmotic lysis OD700; higher = more signal, called active from +8 up or from −8 down
[15] = osmotic lysis modulators in infected erythrocytes, primary screen, PSAC antagonist project, cell-based, P. falciparum Indochina, OD700, 3 h (AID 1156); settings: higher = more signal, called active from +8 up or from −8 down
[16] = PSAC antagonists in infected red cells, primary screen, cell-based, P. falciparum Indochina, OD700, 18 h (AID 1157); settings: P. falciparum Indochina infected erythrocytes, osmotic lysis OD700, 18 h; higher = more signal, called active from +8 up or from −8 down
[17] = modulators of S6 phosphorylation in cells, primary screen, cell-based, A549, cytoblot, luminescence, serum-stimulated (AID 1158); settings: A549 phospho-S6 cytoblot, 5 h, higher = more signal;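 also: serum-stimulated A549 lung adenocarcinoma cells; signal is phosphorylated S6 detected by cytoblot immunostaining with HRP secondary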
[18] = molecular target: NADPH oxidase 2 (Homo sapiens) (UniProt P04839); experiment: NOX2-dependent H2O2 signal modulators, primary screen, NOX inhibitor project, cell-based, HEK293-NOX2, PMA-stimulated, Amplex Red fluorescence (AID 1159); settings: 45 min, higher = more signal, called active from +8 up or from −8 down; also: test concentration not given here
NADPH oxidase 2 (Homo sapiens), sequence (P04839 whole entry, looked up): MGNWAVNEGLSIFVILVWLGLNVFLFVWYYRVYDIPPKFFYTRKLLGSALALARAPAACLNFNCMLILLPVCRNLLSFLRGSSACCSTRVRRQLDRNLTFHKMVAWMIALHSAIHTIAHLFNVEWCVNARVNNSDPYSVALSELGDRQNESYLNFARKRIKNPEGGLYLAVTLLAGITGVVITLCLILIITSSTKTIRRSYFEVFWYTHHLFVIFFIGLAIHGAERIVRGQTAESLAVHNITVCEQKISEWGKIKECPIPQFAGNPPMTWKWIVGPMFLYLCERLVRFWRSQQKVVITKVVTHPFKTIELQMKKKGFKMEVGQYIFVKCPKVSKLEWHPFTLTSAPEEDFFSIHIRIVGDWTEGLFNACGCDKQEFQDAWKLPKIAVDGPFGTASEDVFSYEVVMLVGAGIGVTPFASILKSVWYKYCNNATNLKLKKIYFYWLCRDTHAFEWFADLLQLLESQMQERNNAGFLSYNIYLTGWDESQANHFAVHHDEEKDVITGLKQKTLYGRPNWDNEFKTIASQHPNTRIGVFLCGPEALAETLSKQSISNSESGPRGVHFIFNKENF

[19] = molecular target: NADPH oxidase 4 (Homo sapiens) (UniProt Q9NPH5); experiment: NOX4-dependent H2O2 signal modulators, primary screen, NOX inhibitor project, cell-based, HEK293-NOX4, tetracycline-induced, Amplex Red fluorescence (AID 1160); settings: 45 min, higher = more signal, called active from +8 up or from −8 down
NADPH oxidase 4 (Homo sapiens), sequence (Q9NPH5 whole entry, looked up): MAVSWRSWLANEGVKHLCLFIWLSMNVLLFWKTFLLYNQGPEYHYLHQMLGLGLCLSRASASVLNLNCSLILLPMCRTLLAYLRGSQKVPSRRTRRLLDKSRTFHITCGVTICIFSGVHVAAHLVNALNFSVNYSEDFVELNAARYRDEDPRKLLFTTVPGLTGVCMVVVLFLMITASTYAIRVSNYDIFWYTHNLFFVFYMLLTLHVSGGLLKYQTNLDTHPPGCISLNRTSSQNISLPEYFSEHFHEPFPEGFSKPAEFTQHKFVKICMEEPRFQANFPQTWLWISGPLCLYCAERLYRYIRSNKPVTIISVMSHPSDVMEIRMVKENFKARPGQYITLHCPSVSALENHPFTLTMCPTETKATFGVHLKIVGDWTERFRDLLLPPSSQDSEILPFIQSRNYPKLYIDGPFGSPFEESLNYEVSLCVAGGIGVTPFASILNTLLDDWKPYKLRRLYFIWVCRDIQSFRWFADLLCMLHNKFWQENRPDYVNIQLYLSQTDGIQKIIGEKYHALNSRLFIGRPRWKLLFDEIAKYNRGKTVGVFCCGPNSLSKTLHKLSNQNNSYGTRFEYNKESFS

[20] = molecular target: NADPH oxidase 5 (Homo sapiens) (UniProt Q96PH1); experiment: NOX5-dependent H2O2 signal modulators, primary screen, NOX inhibitor project, cell-based, HEK293-NOX5, Amplex Red fluorescence (AID 1161); settings: HEK293-NOX5, ionomycin, 45 min, higher = more signal
NADPH oxidase 5 (Homo sapiens), sequence (Q96PH1 whole entry, looked up): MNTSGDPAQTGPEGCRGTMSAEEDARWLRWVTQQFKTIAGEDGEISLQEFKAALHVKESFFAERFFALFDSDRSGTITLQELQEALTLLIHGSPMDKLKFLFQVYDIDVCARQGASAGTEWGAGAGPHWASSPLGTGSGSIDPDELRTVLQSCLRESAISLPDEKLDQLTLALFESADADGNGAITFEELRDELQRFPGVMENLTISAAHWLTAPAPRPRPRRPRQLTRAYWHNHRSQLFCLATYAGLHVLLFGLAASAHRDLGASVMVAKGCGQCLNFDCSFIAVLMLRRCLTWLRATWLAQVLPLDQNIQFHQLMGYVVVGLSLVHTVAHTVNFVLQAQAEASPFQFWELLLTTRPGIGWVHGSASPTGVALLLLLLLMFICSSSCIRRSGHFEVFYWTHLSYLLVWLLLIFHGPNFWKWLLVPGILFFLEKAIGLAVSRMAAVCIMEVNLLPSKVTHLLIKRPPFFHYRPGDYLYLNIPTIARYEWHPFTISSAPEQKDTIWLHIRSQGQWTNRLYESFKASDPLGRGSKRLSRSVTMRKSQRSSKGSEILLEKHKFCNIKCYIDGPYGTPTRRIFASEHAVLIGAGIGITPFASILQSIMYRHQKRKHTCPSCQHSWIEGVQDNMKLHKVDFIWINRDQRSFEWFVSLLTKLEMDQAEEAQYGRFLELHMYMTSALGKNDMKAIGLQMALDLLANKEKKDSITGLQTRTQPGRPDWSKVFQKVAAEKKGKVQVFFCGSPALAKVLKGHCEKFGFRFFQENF

SMILES	composite z-score [1]	z-score [2]	z-score [3]	z-score [4]	z-score [5]	composite z-score [6]	composite z-score [7]	composite z-score [8]	composite z-score [9]	composite z-score [10]	z-score [11]	composite z-score [12]	z-score [13]	z-score [14]	z-score [15]	z-score [16]	z-score [17]	z-score [18]	z-score [19]	z-score [20]
CCCC[C@@H]1CN2[C@H](c3ccc(Br)cc3)[C@@H](C)CC[C@H]2C(=O)O1	-0.134 and -0.107	-0.394 (inactive) and -0.261 (inactive)	-0.379 (inactive) and -0.292 (inactive)	-0.343 (inactive) and 0.285 (inactive)	0.903 (inactive) and 0.466 (inactive)	-0.13 and 0.159	-0.261 and -0.0531	0.0781 and 0.436	0.516 and -0.16	0.11 and 0.152	0.469 (inactive) and -0.0124 (inactive)	-0.308 and -0.0132	1.56 (inactive) and 1.12 (inactive)	0.395 (inactive) and 0.586 (inactive)	1.2 (inactive) and -0.241 (inactive)	0.492 (inactive) and 0.318 (inactive)	0.57 and -0.262	0.203 (inactive) and -0.527 (inactive)	0.332 (inactive) and -0.0635 (inactive)	-0.884 and -1.79
C=CCN(C(=O)C1N(CCOCCO)C(=O)C2C(C(=O)O)C3C=CC21O3)c1ccc(OC)cc1 (stereo not given)	-0.571 and -0.317	-0.769 (inactive) and -0.89 (inactive)	0.0762 (inactive) and 0.0838 (inactive)	0.329 (inactive) and 0.463 (inactive)	0.373 (inactive) and -0.121 (inactive)	-1.35 and -1.27	-0.186 and -0.296	-1.81 and -2.21	-1.91 and -1.9	-1.31 and -0.761	0.168 (inactive) and 0.839 (inactive)	-0.262 and -0.243	-0.586 (inactive) and -1.15 (inactive)	0.0933 (inactive) and -0.0778 (inactive)	-1.1 (inactive) and -0.285 (inactive)	-0.0612 (inactive) and -0.161 (inactive)	1.4 and -0.338	0.073 (inactive) and 0.856 (inactive)	-0.509 (inactive) and -0.782 (inactive)	0.624 and -0.275
C=CCN(C(=O)C1N(CCOCCO)C(=O)C2C(C(=O)O)C3C=CC21O3)C(C)(C)C (stereo not given)	-0.908 and -0.886	-0.773 (inactive) and -0.325 (inactive)	-0.000915 (inactive) and -1.27 (inactive)	-0.627 (inactive) and 0.0605 (inactive)	-0.581 (inactive) and 0.0532 (inactive)	-0.875 and -0.873	-0.179 and -0.319	-1.93 and -2.63	-2.59 and -1.82	-0.783 and -1.34	-0.265 (inactive) and -0.45 (inactive)	-0.161 and -0.695	0.901 (inactive) and -0.5 (inactive)	0.264 (inactive) and 0.438 (inactive)	-0.944 (inactive) and -0.84 (inactive)	-0.305 (inactive) and -0.108 (inactive)	0.0267 and 0.353	0.388 (inactive) and 0.883 (inactive)	0.292 (inactive) and -0.3 (inactive)	1.19 and -0.295
CC(C)[Si]1(C(C)C)OCc2cc(CCCc3cc4c(c(CCc5ccccc5)n3)[Si](C(C)C)(C(C)C)OC4)nc(CCc3ccccc3)c21	0.0898 and 0.0154	-0.871 (inactive) and 0.114 (inactive)	0.0644 (inactive)	0.731 (inactive) and 0.469 (inactive)	-0.315 (inactive) and 0.352 (inactive)	-0.59 and 0.473	-0.0791 and 0.0442	-0.473 and 0.21	0.0547 and 0.39	0.405 and 0.595	2.34 (inactive) and -0.836 (inactive)	-0.147 and -0.192	1.1 (inactive) and 0.221 (inactive)	-0.712 (inactive) and -0.436 (inactive)	-1.01 (inactive) and -0.355 (inactive)	-0.788 (inactive) and -0.406 (inactive)	0.0671 and -0.999	1.5 (inactive) and 0.412 (inactive)	0.0233 (inactive) and 0.608 (inactive)	-2.98 and -0.0908
CCOC(=O)C[C@H]1[C@H](OC(=O)c2ccccc2-c2ccccc2)[C@@H](NC(=O)c2ccccc2)c2cc(OCCCO)ccc2N1C(=O)c1ccc2ccccc2n1	0.103 and 0.147	-0.616 (inactive) and 0.662 (inactive)	0.559 (inactive) and 0.171 (inactive)	9.27 (active) and -0.23 (inactive)	0.158 (inactive) and -0.583 (inactive)	-0.0119 and 1.12	0.216 and 0.0047	0.144 and 0.158	0.0956 and 0.344	0.502 and 1.8	0.869 (inactive) and -0.664 (inactive)	0.126 and 0.341	5.24 (inactive) and 2.8 (inactive)	0.709 (inactive) and 0.295 (inactive)	0.195 (inactive) and -0.416 (inactive)	0.353 (inactive) and 0.188 (inactive)	0.649 and -0.172	-0.556 (inactive) and -1.18 (inactive)	0.848 (inactive) and 0.921 (inactive)	2.2 and 0.732
C=C(C)C(=O)OC[C@@H]1CN2[C@@H](CC[C@@H](C)[C@@H]2c2ccc(Br)cc2)C(=O)O1	-0.0892	-0.0082 (inactive)	-1.58 (inactive)	1.54 (inactive)	0.11 (inactive)	-0.222	-0.0895	0.457	0.231	0.605	-0.181 (inactive)	0.218	1.51 (inactive)	0.0995 (inactive)	0.289 (inactive)	0.294 (inactive)	0.525	-0.29 (inactive)	1 (inactive)	0.481
C=CCN(CCCC)C(=O)C1N(CCOCCO)C(=O)C2C(C(=O)O)C3C=CC21O3 (stereo not given)	-0.978 and -0.38	0.757 (inactive) and -0.117 (inactive)	1.42 (inactive) and 1.2 (inactive)	-0.899 (inactive) and -0.497 (inactive)	-0.327 (inactive) and -0.267 (inactive)	-1.6 and -1.56	-0.128 and -0.353	-3.18 and -0.099	-2.51 and 2.04	-1.52 and -1.51	0.151 (inactive) and -0.207 (inactive)	-0.191 and -0.454	0.461 (inactive) and -0.326 (inactive)	0.703 (inactive) and 0.124 (inactive)	-0.668 (inactive) and -0.506 (inactive)	0.0875 (inactive) and 0.111 (inactive)	-0.0621 and 0.53	0.502 (inactive) and 0.676 (inactive)	-1.77 (inactive) and -2.02 (inactive)	-0.512 and 0.152
CO[C@@H]1C=CCC(=O)N2CCC[C@H]2C(=O)OC[C@H](C)C(=O)OC[C@H]1C	-0.0492	0.0002 (inactive)	-0.789 (inactive)	-0.113 (inactive)	-0.192 (inactive)	-0.69	-0.186	0.772	1.63	1.64	0.813 (inactive)	-0.0536	-0.393 (inactive)	-0.25 (inactive)	-0.355 (inactive)	0.0084 (inactive)	0.0533	-0.773 (inactive)	0.208 (inactive)	0.221
C=CCN(C(=O)C(c1cccs1)N(C(=O)/C=C\C(=O)O)C(C)(C)CO)c1ccc(OC)cc1 (stereo not given)	-0.0325 and -0.446	-1.8 (inactive) and -0.679 (inactive)	-1.09 (inactive)	-0.488 (inactive) and -0.619 (inactive)	-1.07 (inactive) and 0.149 (inactive)	-1.19 and -0.56	-0.061 and -0.0371	-1.58 and -0.301	-0.269 and 1.24	-0.763 and -0.121	3.97 (inactive) and 3.23 (inactive)	-0.0722 and 0.121	0.292 (inactive) and 3.92 (inactive)	-0.775 (inactive) and -0.466 (inactive)	0.029 (inactive) and -0.675 (inactive)	-1.05 (inactive) and -1.12 (inactive)	1.97 and 1.04	0.0253 (inactive) and -0.0835 (inactive)	-0.464 (inactive) and -0.814 (inactive)	-0.126 and 0.853
CO[C@H]1COC(=O)CC=C[C@H](C)[C@H](OC)COC(=O)[C@@H](C)COC(=O)CC=C[C@@H]1C	-0.051 and -0.105	1.08 (inactive) and -0.441 (inactive)	-0.186 (inactive) and 0.0947 (inactive)	-0.116 (inactive) and -1.19 (inactive)	-0.689 (inactive) and -0.777 (inactive)	-0.313 and 0.0956	-0.195 and -0.224	0.636 and 0.802	0.269 and 1.17	1.08 and 1.09	0.462 (inactive) and 0.63 (inactive)	-0.294 and -0.193	-0.267 (inactive) and 0.565 (inactive)	-0.162 (inactive) and -0.455 (inactive)	-0.146 (inactive) and 0.4 (inactive)	-0.0153 (inactive) and 0.179 (inactive)	-0.0498 and 0.833	0.282 (inactive) and 1.16 (inactive)	0.201 (inactive) and 0.589 (inactive)	-0.26 and 0.25
